This is an account of results in PubChem BioAssay.

Molecules are shown by their SMILES. The source made the active and inactive calls.

The subject of test [1] is Plasmodium falciparum Sir2 (PF13_0152, Sir2A). Nature of the test: Plasmodium falciparum Sir2A binding compounds – biochemical, small-molecule microarray, 635 nm fluorescence, primary screen (AID 1098).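 Note: score merges spot fluorescence intensity with its signal-to-noise ratio.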 The conditions noted are these: fluorescence 635 nm, higher = more signal.
A short description of test [2]: probe aDKK1 binding to arrayed compounds – biochemical, biotinylated probe, 635/667 nm fluorescence, primary screen (AID 1099).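 Note: score merges 667nm spot fluorescence with signal to noise across triplicate slides.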 The following applies: small-molecule microarray, higher = more signal.
Test [3] is described as follows: probe aCHRDL2 binding to arrayed compounds – biochemical, biotinylated probe, 635/667 nm fluorescence, primary screen (AID 1100). The following applies: small-molecule microarray, higher = more signal.
The nature of test [4]: change in splice reporter luminescence, either direction, cell-based, HEK293, spliceosome inhibition project, primary screen (AID 1101).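 Note: HEK293 cells carrying a splicing-competent luciferase reporter gene; test concentration not given here.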 The conditions noted are these: HEK293 splicing luciferase reporter, 24 h, higher = more signal, called active from +8 up or from −8 down. (In general: Reporter assays use an easily measured gene product as a stand-in for the process of interest.)

In test [5] the target is Fibroblast growth factor 10 (Homo sapiens) (UniProt O15520). Description: compounds binding fibroblast growth factor 10 – biochemical, small-molecule microarray, 635 nm fluorescence, primary screen (AID 1102). The following applies: FGF10 binding, fluorescence 635 nm, higher = more signal.
Test [6] relates to glycogen synthase kinase-3 (GSK3A per assay name; protocol says GSK3B). Nature of the test: compounds binding glycogen synthase kinase-3 – biochemical, small-molecule microarray, 635 nm fluorescence, GSK3A, primary screen (AID 1103). Note: the record names both GSK3A and GSK3B. The following applies: fluorescence 635 nm, higher = more signal.
The target of test [7] is Epidermal growth factor receptor (Homo sapiens) (UniProt P00533). Description: compounds binding epidermal growth factor receptor – biochemical, small-molecule microarray, 635 nm fluorescence, primary screen (AID 1104).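 Note: score merges 667 nm emission intensity with spot signal to noise over triplicate slides.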 The conditions noted are these: EGFR binding, higher = more signal.
The target of test [8] is Follistatin-related protein 3 (Homo sapiens) (UniProt O95633). Nature of the test: compounds binding follistatin-related protein 3 – biochemical, small-molecule microarray, 635 nm fluorescence, primary screen (AID 1105).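 Note: score merges emission near 667 nm and signal to noise per printed spot across three slides.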 The conditions noted are these: FSTL3 binding, higher = more signal.
The target in test [9] is Dickkopf-related protein 1 (Homo sapiens) (UniProt O94907). Description: small molecules binding DKK1 protein – biochemical, small-molecule microarray, 635 nm fluorescence scan, primary screen (AID 1106).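 Note: score merges emission near 667 nm with signal to noise over three replicate slides.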 The conditions noted are these: higher = more signal.
The test system of test [10] is Inhibin beta A chain (activin A). Nature of the test: small molecules binding activin A – biochemical, small-molecule microarray, 635 nm fluorescence scan, primary screen (AID 1107).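 Note: mouse activin A protein probed at 4.33 µg/mL on printed slides; score merges bound-protein fluorescence near 667 nm with spot signal-to-noise.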 The conditions noted are these: INHBA, higher = more signal.
Test [11] relates to Human papillomavirus type 1a protein E7 (residues 44-93). Description: small molecules binding HPV E7 44-93 – biochemical, small-molecule microarray, residues 44-93, 635 nm fluorescence, primary screen (AID 1108).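 Note: E7 fragment applied at 1 µg/mL in TBST for 1 h at 4 C; score combines spot fluorescence with its signal to noise ratio.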 The conditions noted are these: fluorescence 635 nm, higher = more signal.
The nature of test [12]: hepatitis C replication reporter changes, two-sided – Huh7 cells, luciferase reporter, HCV replication inhibitor project, primary screen (AID 1109).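 Note: huh7 hepatoma cells harbouring a luciferase neomycin HCV replicon reporter; luciferase luminescence as measure of HCV replicon replication; test concentration not given here.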 The conditions noted are these: Huh7 HCV replicon luciferase reporter, 48 h; higher = more signal.
The target in test [13] is Left-right determination factor 2 (Homo sapiens) (UniProt O00292). Nature of the test: small molecules binding LEFTY2 protein – biochemical, small-molecule microarray, 635 nm fluorescence scan, primary screen (AID 1110). The following applies: higher = more signal.
The target of test [14] is Calmodulin-1 (Homo sapiens) (UniProt P0DP23). Nature of the test: small molecules binding calmodulin-1 with EGTA – biochemical, small-molecule microarray, Cy5-labelled CALM1, profiling panel (AID 1111).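 Note: labelled calmodulin applied in Tris saline Tween buffer holding calcium plus EGTA and DTT.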 The following applies: Cy5-CALM1 binding fluorescence, higher = more signal.
Test [15] shares this target. Nature of the test: small molecules binding Ca-loaded calmodulin-1 – biochemical, small-molecule microarray, Cy5-labelled CALM1, plus calcium, artefact control for SMM control-protein annotation, profiling panel (AID 1112).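 Note: score merges spot fluorescence with signal to noise from triplicate slides.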 The conditions noted are these: Cy5-CALM1 binding fluorescence, higher = more signal.
A short description of test [16]: probe aWnt5a binding to arrayed compounds – biochemical, biotinylated probe, 635/667 nm fluorescence, primary screen (AID 1113).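 Note: score merges 667 nm fluorescence intensity with signal-to-noise per printed feature.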 The conditions noted are these: small-molecule microarray, higher = more signal.
Test [17] can be described thus: probe aShh binding to arrayed compounds – biochemical, biotinylated probe, 635/667 nm fluorescence, primary screen (AID 1114).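 Note: probe is biotin-labelled aShh protein from a stem cell growth factor screen; measures binding of labelled protein to compounds printed on the slide; score merges feature fluorescence at 667 nm with signal-to-noise.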 The following applies: small-molecule microarray, higher = more signal.
Test [18] can be described thus: probe aNog binding to arrayed compounds – biochemical, biotinylated probe, 635/667 nm fluorescence, primary screen (AID 1115).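 Note: probe is biotinylated aNog protein used at 0.15 µg/mL for 1 h at 4 C; z-score combines 667 nm fluorescence of each spot with its signal to noise.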 The following applies: small-molecule microarray, higher = more signal.
The target in test [19] is Torsin-1A-interacting protein 1 (Homo sapiens) (UniProt Q5JTV8). Nature of the test: compound microarray binding of lysate hLAP1 – cell lysate, small-molecule microarray, COS7 lysate, 635/667 nm fluorescence, primary screen (AID 1116). The conditions noted are these: 635 nm fluorescence, higher = more signal.
The target in test [20] is Alpha-bungarotoxin (Bungarus multicinctus) (UniProt P60615). Description: compounds binding labelled alpha-BTX control protein – biochemical, small-molecule microarray, Alexa647 label, 635/667 nm fluorescence, artefact control for SMM control protein annotation, profiling panel (AID 1117). The following applies: alpha-BTX-A647 binding fluorescence, higher = more signal.
Chain of Alpha-bungarotoxin (Bungarus multicinctus) (P60615 whole entry, looked up): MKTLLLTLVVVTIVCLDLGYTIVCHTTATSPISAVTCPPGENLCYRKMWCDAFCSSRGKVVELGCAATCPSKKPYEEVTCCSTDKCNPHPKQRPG

Chain of Fibroblast growth factor 10 (Homo sapiens) (O15520 whole entry, looked up): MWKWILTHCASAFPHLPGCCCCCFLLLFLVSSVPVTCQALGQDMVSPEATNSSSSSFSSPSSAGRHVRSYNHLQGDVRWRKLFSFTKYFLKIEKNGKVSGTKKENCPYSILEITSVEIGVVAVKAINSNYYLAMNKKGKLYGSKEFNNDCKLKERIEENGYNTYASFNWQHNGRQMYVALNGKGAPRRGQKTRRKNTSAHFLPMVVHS
Chain of Dickkopf-related protein 1 (Homo sapiens) (O94907 whole entry, looked up): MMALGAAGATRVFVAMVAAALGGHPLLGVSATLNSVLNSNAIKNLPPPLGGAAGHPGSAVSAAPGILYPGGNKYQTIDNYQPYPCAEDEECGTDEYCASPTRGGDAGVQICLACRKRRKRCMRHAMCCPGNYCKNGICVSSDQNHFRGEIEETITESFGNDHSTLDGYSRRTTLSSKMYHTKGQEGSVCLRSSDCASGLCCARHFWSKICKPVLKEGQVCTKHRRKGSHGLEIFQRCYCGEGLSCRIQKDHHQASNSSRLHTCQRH
Chain of Left-right determination factor 2 (Homo sapiens) (O00292 whole entry, looked up): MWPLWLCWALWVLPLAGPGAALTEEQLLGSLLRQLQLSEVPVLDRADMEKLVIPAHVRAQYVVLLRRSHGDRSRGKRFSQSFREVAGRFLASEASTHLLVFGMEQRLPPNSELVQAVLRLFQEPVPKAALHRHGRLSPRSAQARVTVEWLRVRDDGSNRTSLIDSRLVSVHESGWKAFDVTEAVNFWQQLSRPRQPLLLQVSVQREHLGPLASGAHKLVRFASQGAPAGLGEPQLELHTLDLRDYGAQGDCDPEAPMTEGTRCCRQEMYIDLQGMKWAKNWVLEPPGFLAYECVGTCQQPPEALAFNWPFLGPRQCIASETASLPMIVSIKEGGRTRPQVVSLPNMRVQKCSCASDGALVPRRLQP
Chain of Follistatin-related protein 3 (Homo sapiens) (O95633 whole entry, looked up): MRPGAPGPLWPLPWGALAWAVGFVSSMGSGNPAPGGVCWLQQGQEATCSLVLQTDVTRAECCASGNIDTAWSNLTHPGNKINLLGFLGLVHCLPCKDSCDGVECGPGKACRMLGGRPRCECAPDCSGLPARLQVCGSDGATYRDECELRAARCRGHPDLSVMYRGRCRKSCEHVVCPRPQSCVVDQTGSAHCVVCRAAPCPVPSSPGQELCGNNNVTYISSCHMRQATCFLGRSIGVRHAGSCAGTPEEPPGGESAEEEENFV
Chain of Epidermal growth factor receptor (Homo sapiens) (P00533 whole entry, looked up): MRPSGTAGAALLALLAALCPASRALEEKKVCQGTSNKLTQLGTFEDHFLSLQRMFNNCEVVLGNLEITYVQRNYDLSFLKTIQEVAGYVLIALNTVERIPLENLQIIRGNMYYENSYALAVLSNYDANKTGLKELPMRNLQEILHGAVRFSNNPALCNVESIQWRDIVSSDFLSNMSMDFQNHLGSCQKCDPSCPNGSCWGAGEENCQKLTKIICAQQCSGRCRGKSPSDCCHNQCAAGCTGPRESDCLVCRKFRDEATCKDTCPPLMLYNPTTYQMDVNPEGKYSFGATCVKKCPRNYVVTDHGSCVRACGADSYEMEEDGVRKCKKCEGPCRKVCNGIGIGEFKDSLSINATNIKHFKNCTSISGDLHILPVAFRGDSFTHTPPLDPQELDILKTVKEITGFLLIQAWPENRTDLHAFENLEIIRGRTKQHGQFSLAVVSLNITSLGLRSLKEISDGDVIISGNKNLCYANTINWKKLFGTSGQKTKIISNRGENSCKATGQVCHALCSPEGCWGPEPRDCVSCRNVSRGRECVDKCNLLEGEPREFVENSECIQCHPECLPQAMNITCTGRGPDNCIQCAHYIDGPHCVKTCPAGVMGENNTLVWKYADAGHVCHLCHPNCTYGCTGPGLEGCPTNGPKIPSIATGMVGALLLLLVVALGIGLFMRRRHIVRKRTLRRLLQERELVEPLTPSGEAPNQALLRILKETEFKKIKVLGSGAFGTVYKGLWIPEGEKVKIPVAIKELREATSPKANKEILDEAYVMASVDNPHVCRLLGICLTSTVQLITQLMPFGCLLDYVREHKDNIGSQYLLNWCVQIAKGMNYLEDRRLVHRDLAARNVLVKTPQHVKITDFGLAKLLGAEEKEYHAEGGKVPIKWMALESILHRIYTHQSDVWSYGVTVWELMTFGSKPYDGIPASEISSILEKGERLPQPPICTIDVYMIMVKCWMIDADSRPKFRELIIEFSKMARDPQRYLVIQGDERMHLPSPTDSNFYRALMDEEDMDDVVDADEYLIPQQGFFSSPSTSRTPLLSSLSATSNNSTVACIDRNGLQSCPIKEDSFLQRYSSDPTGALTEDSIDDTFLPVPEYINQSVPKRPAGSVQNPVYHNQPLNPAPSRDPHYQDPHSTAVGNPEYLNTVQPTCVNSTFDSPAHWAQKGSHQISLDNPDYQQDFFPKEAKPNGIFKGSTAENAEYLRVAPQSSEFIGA
Chain of Torsin-1A-interacting protein 1 (Homo sapiens) (Q5JTV8 whole entry, looked up): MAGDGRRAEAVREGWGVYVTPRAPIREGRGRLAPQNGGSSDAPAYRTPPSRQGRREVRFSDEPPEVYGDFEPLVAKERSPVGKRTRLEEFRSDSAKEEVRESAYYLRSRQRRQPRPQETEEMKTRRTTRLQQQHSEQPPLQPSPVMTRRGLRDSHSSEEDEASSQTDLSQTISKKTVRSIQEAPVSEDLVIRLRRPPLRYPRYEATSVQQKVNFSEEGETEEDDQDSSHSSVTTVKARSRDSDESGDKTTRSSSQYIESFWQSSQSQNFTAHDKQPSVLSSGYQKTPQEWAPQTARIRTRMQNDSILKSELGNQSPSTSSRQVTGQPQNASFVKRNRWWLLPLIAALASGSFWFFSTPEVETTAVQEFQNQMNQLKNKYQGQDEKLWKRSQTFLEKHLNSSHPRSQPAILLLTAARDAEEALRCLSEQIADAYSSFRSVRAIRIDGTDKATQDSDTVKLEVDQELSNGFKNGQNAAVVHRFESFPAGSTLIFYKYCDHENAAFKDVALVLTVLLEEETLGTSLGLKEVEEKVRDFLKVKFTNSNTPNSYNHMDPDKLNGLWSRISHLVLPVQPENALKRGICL

For `C=CCOC(=O)[C@H]1[C@@H]2C(=O)O[C@@H](c3ccccc3)[C@@H](c3ccccc3)N2[C@@H](c2ccc(OCCOC(=O)[C@@H]3C[C@@H]4C(=O)N[C@@H](CCCC[N+](C)(C)C)C(=O)N4[C@@H]3c3ccc(O)cc3)cc2)[C@]12C(=O)Nc1ccc(I)cc12`, the composite z-score was 1.1 in [1]; 0.031 in test [2]; -0.211 in test [3]; 1.2 in [5]; 1.24 in test [6]; 0.934 in test [7]. Also, the composite z-score in test [8] came to 1.21; in test [9] it was 1.07; in test [10] it was 0.723; in test [11], 1.41; in test [13], 0.668; in test [14], 0.167. Also, the composite z-score in test [15] was -0.49; in test [16] it was 0.0324; in test [17] it was 0.203; in test [18], 1.06; in test [19], 1.84; in test [20] it was 0.74. The results for the z-score in test [4] and in [12] were -0.21 (inactive) and -2.84, respectively.

Turning to `C=CCNC(=O)[C@H]1[C@@H]2C(=O)O[C@@H](c3ccccc3)[C@@H](c3ccccc3)N2[C@@H](c2ccccc2OCCO)[C@]12C(=O)N(C(=O)OCCOC)c1ccc(C#Cc3ccc(OC)cc3)cc12`, the composite z-score came to 0.801 in test [1]; 0.256 in test [2]; 0.581 in [3]; 0.654 in test [5]; 1.06 in [6]; 0.301 in test [7]. The composite z-score is 0.0527 in test [8]; -0.163 in test [9]; 0.032 in test [10]; 1.39 in test [11]; 0.342 in [13]; 1.39 in test [14]. The composite z-score in test [15] is 0.37; in test [16], -0.152; in test [17], -0.0011; in test [18], 0.254; in test [19] it was 0.143; in [20], 1.3. The z-score was 0.522 (inactive) in [4] and -2.79 in test [12].

On to `COC(=O)C[C@H]1O[C@@]2(C[C@@H]1[Si](C)(C)C)C(=O)N(C)c1ccccc12`, for which the composite z-score in test [1] was 0.0786; in [2], -0.251; in [3], -0.52; in [5] it was 0.955; in [6], 0.59; in test [7], 0.559. For the same compound, the composite z-score in test [8] was 0.612; in test [9], 0.525; in [10] it was -1.08; in test [11] it was 1.06; in test [13] it was 0.392; in test [14], -0.197. Also, the composite z-score in test [15] is -0.273; in test [16], -0.0643; in test [17] it was -0.362; in test [18] it was 0.273; in [19], -0.116; in test [20], 0.586. The figures for the z-score in [4] and in [12] were -0.662 (inactive) and -0.83, respectively.

Turning to `Cc1ccc(N2C(=O)c3ccccc3[C@](C)(C(=O)NCCCN(C)C)[C@@H]2c2ccc(CO)cc2)nc1`, the composite z-score in [1] was 0.485; in test [2], -0.0971; in [3] it was 0.451; in [5], -0.47; in [6] it was -1.21; in [7], -1.1. Moreover, the composite z-score in [8] is -0.444; in test [9], -0.599; in test [10] it was 0.573; in test [11], 0.571; in test [13], -1.05; in [14], -0.213. For the same compound, the composite z-score was -0.338 in test [15]; -0.148 in test [16]; -0.138 in test [17]; -0.348 in [18]; -0.312 in test [19]; 0.149 in test [20]. Besides, the z-score in test [4] is 0.055 (inactive); in [12] it was -0.199.

On to `C=CCC(OC(C)=O)[C@@H]1[C@@H](N(Cc2ccc(-c3cccc(C(F)(F)F)c3)o2)C(=O)c2ccc(-c3ccccc3)cc2)c2cc(OCCCO)ccc2N1C(=O)c1ccc2ccccc2c1` (stereo not given in full), for which the composite z-score in test [1] is 0.194; in test [2], -0.151; in test [3], 0.397; in test [5] it was 0.225; in test [6] it was 0.099; in test [7] it was 0.1. In addition, the composite z-score was 0.695 in [8]; 0.15 in test [9]; 1.22 in test [10]; -0.701 in test [11]; 0.27 in [13]; 0.0114 in test [14]. In addition, the composite z-score in test [15] was 0.255; in [16] it was -0.119; in [17] it was 0.0121; in test [18], -0.399; in [19] it was 0.33; in [20], 0.0035. In addition, the z-score was 0.697 (inactive) in test [4] and -0.514 in test [12].

With `CCCCN1CC=CC23O[C@@H]4/C=C\CCCOC(=O)C4[C@H]2C(=O)N(C(CO)C(C)C)[C@@H]3C1=O` (stereo not given in full), the composite z-score in test [1] was -0.459; in test [2], -0.277; in test [3], -0.179; in test [5], -0.138; in test [6], -0.115; in [7], 0.183. Besides, the composite z-score is -0.436 in test [8]; 0.323 in test [9]; 1.21 in [10]; -0.0052 in test [11]; 0.272 in test [13]; -0.11 in test [14]. The composite z-score is -0.0085 in test [15]; -0.0482 in [16]; 0.0469 in test [17]; -0.51 in [18]; 0.0974 in test [19]; -0.838 in test [20]. Also, the z-score in [4] is 0.558 (inactive); in test [12], -0.134.
